# Source: the supplement of paper PMC6522484
# ± gives the standard deviation of the averaged measurements.
# Legend:
# DLD1 [1] = test: cell viability (CellTiter-Glo) relative to plate median (fraction of plate median); higher = more viable cells; settings: 5 µM; treatment time 24 h; reporter: 7TFP
# Outline: (§1)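 Colorectal cancer cell lines stably transduced with lentiviral TCF/Wnt firefly luciferase reporters (7TFP or TCF4/Wnt) were seeded in 384-well plates. 24 h later they received library compounds at a final 5 µM for 24 h. Parallel plates were read for firefly luciferase or CellTiterGlo luminescence on a Tecan F500 reader. Each well's signal was normalised to the plate median (webcellHTS2, additive, no log transformation), and the mean of two independent replicates is reported.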
# HCT116 = test: as above; settings: 5 µM; treatment time 24 h; reporter: TCF4/Wnt
# Outline: as §1
# SW480 [2] = test: as above; settings: 5 µM; treatment time 24 h; reporter: 7TFP
# Outline: as §1
# DLD1 [3] = test: TCF/Wnt firefly luciferase reporter signal relative to plate median (fraction of plate median); higher = higher Wnt reporter signal; settings: 5 µM; treatment time 24 h; reporter: 7TFP
# Outline: as §1
# SW480 [4] = test: as above; settings: 5 µM; treatment time 24 h; reporter: 7TFP
# Outline: as §1
Compound,cell viability (DLD1 [1]),cell viability (HCT116),cell viability (SW480 [2]),TCF/Wnt firefly luciferase reporter signal (DLD1 [3]),TCF/Wnt firefly luciferase reporter signal (SW480 [4])
COc1ccc(-c2coc3cc(OC(C)=O)cc(OC(C)=O)c3c2=O)cc1,1.01 ± 0.023,0.994 ± 0.079,0.976 ± 0.0057,1.34 ± 0.3,1.23 ± 0.16
C[C@H](CCC(=O)O)[C@H]1CC[C@H]2[C@@H]3CC[C@@H]4CCCC[C@]4(C)[C@H]3CC[C@]12C,0.984 ± 0.016,1.06 ± 0.035,1.06 ± 0.09,0.905 ± 0.044,1.03 ± 0.059
COc1cc(-c2cc(=O)c3c(O)c(OC)c(OC)c(OC)c3o2)cc(OC)c1OC,0.948 ± 0.073,1.06 ± 0.098,0.956 ± 0.02,1.02 ± 0.028,0.936 ± 0.021
COC1=CC(=O)C(O)=C/C1=C\C=C\c1ccccc1,1 ± 0.013,1.06 ± 0.12,1 ± 0.057,1.1 ± 0.064,0.905 ± 0.1
C=CCCCCCCCCCCCC(O)CC(O)CO (stereo not given),1.1 ± 0.099,1.05 ± 0.11,1.05 ± 0.05,0.964 ± 0.05,1.03 ± 0.042
CC(=O)C1=C(O)C=C2Oc3c(C(C)=O)c(O)c(C)c(O)c3C2(C)C1=O (stereo in doubt),0.995 ± 0.035,1.04 ± 0.028,0.968 ± 0.018,1.2 ± 0.13,0.973 ± 0.052
CCOC(=O)c1c(C)cc(O)c(C=O)c1O,0.945 ± 0.05,1.08 ± 0.014,0.9445 ± 0.005,0.865 ± 0.11,0.861 ± 0.11
CC(=O)c1oc(C)c2c1C(=O)c1cccc(O)c1C2=O [Bhimamycin B],0.955 ± 0.019,1.01 ± 0.015,0.9505 ± 0.00071,1.02 ± 0.035,1.1 ± 0.028
O.O.O.O.O=C([O-])CC(O)(CC(=O)[O-])C(=O)[O-].[Li+].[Li+].[Li+],0.955 ± 0.11,0.852 ± 0.086,0.966 ± 0.0028,0.844 ± 0.012,0.725 ± 0.14
COC(=O)[C@@]1(C)CCC[C@]2(C)c3ccc(O)c(C(C)C)c3CCC12 (stereo not given in full),1.03 ± 0.028,0.982 ± 0.096,1.03 ± 0.028,0.892 ± 0.046,0.88 ± 0.049
C[C@@H]1CC[C@H]2C(C(=O)O)=C[C@@H]3[C@@H](O)C(C)(C)C[C@@]132 [Pentalenic acid],0.966 ± 0.019,0.941 ± 0.016,1.02 ± 0.042,0.794 ± 0.13,0.98 ± 0.16
C[C@@H]1CC[C@H]2C(C)(C)[C@H]3C[C@@]12CC[C@@]3(C)O,1.02 ± 0.029,1.07 ± 0.057,1.03 ± 0.021,1.03 ± 0.014,0.94 ± 0.083
CC1(C)CC23C(=O)CCC(O)C2(C)CCC13 (stereo not given),1.05 ± 0.15,1.065 ± 0.0071,1.01 ± 0.049,0.942 ± 0.11,1.04 ± 0.074
O=C(O)Cc1ccccc1Nc1c(Cl)cccc1Cl,0.955 ± 0.078,0.938 ± 0.037,0.96 ± 0.032,0.95 ± 0.05,0.848 ± 0.13
CC(=O)O[C@H]1C[C@@]2(C)[C@@H](C[C@@H](O)[C@H]3[C@@]4(C)CC[C@@H](O)[C@@H](C)[C@@H]4CC[C@@]32C)/C1=C(\CCC=C(C)C)C(=O)O,1.04 ± 0.05,1 ± 0.054,1.04 ± 0.028,1.12 ± 0.05,1.06 ± 0.064
OC1=Cc2c(O)cc(O)cc2OC1(O)c1ccc(O)c(O)c1 (stereo not given),0.963 ± 0.053,1.07 ± 0.17,0.943 ± 0.044,0.923 ± 0.07,0.9795 ± 0.0021
CC(C)c1c(C(=O)Nc2ccccc2)c(-c2ccccc2)c(-c2ccc(F)cc2)n1CC[C@@H](O)C[C@@H](O)CC(=O)O,0.9915 ± 0.0092,1 ± 0.069,1.01 ± 0.076,0.966 ± 0.09,0.909 ± 0.013

Compound,cell viability (DLD1 [1]),cell viability (HCT116),cell viability (SW480 [2]),TCF/Wnt firefly luciferase reporter signal (DLD1 [3]),TCF/Wnt firefly luciferase reporter signal (SW480 [4])
C#CCCCCCCCCCCCc1ccco1,0.997 ± 0.033,1.03 ± 0.014,1.075 ± 0.0071,1.145 ± 0.0071,0.953 ± 0.096
COc1ccc(-c2cc(=O)c3ccccc3o2)cc1OC,1.07 ± 0.05,1.01,1.06 ± 0.057,0.906 ± 0.0099,1.03 ± 0.035
O=c1n(CCCN2CCN(c3cccc(Cl)c3)CC2)nc2ccccn12,1.005 ± 0.0071,0.987 ± 0.12,1.01 ± 0.014,1.08 ± 0.28,0.971 ± 0.083
CCN(CC)Cc1cc(Nc2ccnc3cc(Cl)ccc23)ccc1O,0.908 ± 0.064,0.967 ± 0.016,0.946 ± 0.051,0.952 ± 0.17,0.921 ± 0.25
COc1ccc([C@@H]2Sc3ccccc3N(CCN(C)C)C(=O)[C@@H]2OC(C)=O)cc1,0.931 ± 0.17,0.975 ± 0.028,1.01 ± 0.033,0.883 ± 0.029,0.989 ± 0.059
CN[C@@H]1[C@H](O[C@H]2[C@H](O[C@H]3[C@H](O)[C@@H](O)[C@H](N=C(N)N)[C@@H](O)[C@@H]3N=C(N)N)O[C@@H](C)[C@]2(O)C=O)O[C@@H](CO)[C@H](O)[C@H]1O,0.962 ± 0.097,0.936 ± 0.044,1.07 ± 0.078,0.817 ± 0.0014,0.935 ± 0.0028
C[C@@H]1C/C=C2\SC[C@@H](NC(=O)c3coc(n3)C[C@H](O)C[C@H](O)/C=C/C=C/CNC2=O)C(=O)O1 [Griseoviridin],0.995 ± 0.021,1.04 ± 0.05,1.01 ± 0.021,0.873 ± 0.12,0.957 ± 0.034
C[C@](N)(Cc1ccc(O)c(O)c1)C(=O)O,0.981 ± 0.098,0.996 ± 0.062,1.03 ± 0.028,1.04 ± 0.087,1.03 ± 0.12
C1CCC(C(CC2CCCCN2)C2CCCCC2)CC1 (stereo not given),1.05 ± 0.05,0.983 ± 0.052,1.12 ± 0.021,0.971 ± 0.013,1.03
CCCCCC1C(=O)CCC1CC(=O)OC (stereo not given),0.99 ± 0.057,1.03 ± 0.084,1.025 ± 0.0071,1.08 ± 0.05,1.03 ± 0.066
CCN(CC)CCNC(=O)c1cc(Br)c(N)cc1OC,1.02 ± 0.081,1.07 ± 0.028,1.02 ± 0.047,0.985 ± 0.05,1.16 ± 0.078
CCc1cnn2c(NCc3ccc[n+]([O-])c3)cc(N3CCCC[C@H]3CCO)nc12 [Dinaciclib],0.99 ± 0.042,0.779 ± 0.069,1.32 ± 0.12,0.57 ± 0.12,0.789 ± 0.035
CCc1c(O)cc(C(C)CC)oc1=O (stereo not given) [Germicidin],1.02 ± 0.014,0.92 ± 0.034,0.965 ± 0.05,0.946 ± 0.16,1.06 ± 0.09
CC(=O)OCC(=O)[C@H]1CC[C@H]2[C@@H]3CCC4=CC(=O)CC[C@]4(C)[C@H]3CC[C@]12C,0.952 ± 0.082,0.961 ± 0.13,0.974 ± 0.0014,1.11 ± 0.05,0.93 ± 0.059
CC1=Nc2ccc(Cl)cc2S(=O)(=O)N1,0.946 ± 0.016,1.06 ± 0.12,0.975 ± 0.05,1.135 ± 0.0071,0.86 ± 0.14
C[C@]12CCC3c4ccc(OC(=O)c5ccccc5)cc4CCC3C1CCC2=O (stereo not given in full),1.05 ± 0.05,1.01 ± 0.021,0.991 ± 0.011,0.978 ± 0.045,0.989 ± 0.058
